Of roughly 8,800 targets only a part is listed; those with a hit were picked by preference. About 0.5% of all pairs of compound and target were hits. Values without a mark were called inactive.
Tests used:
Experiment in all cases: log2 fold change, soluble protein after heating vs DMSO (PISA); higher = thermal stabilisation; K562 lysate, 10 uM; active = over 0.2 and 3.5 SD of the protein, either way, in both replicates (recomputed)
erlotinib = compound: C#Cc1cccc(Nc2ncnc3cc(OCCOC)c(OCCOC)cc23)c1 [erlotinib]
Procedure, shortened: (§1)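 Thermal stability, expressed as log-two fold change relative to solvent controls, is given from duplicates. Crude K562 extract in PBS pH 7.4 with 1 mM MgCl2, at 1 mg/mL protein, was treated with 10 μM compound for 30 min and heated in aliquots for 3 min across 48°C-58°C. After pooling, adjustment to 0.5% NP-40 at 4°C and centrifugation at 21,000xg for 90 min, supernatant protein was measured by TMTpro 16plex LC-MS/MS with channel sums equalised.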

[1] = compound: C/C(=N\NC(=O)C1=CC(=CC=C1)S(=O)(=O)N2CCOCC2)/C3=C(C=CC(=C3)Cl)O
Procedure, shortened: as §1

[2] = compound: C1=CC(=CC=C1C2=NC3=C(N2)C=C(C=C3)C(=O)N)OC4=CC=C(C=C4)Cl
Procedure, shortened: as §1

[3] = compound: C1=CC2=C(C=CC(=C2)/C=C\3/C(=O)NC(=NCC4=CC=CS4)S3)N=C1
Procedure, shortened: as §1

[4] = compound: C1=CC2=NC=CN=C2C=C1/C=C/3\C(=O)NC(=O)S3
Procedure, shortened: as §1

[5] = compound: C1=CC=C(C=C1)C2=NC(=C(N2)C3=CC=NC=C3)C4=CC(=C(C=C4)Cl)O
Procedure, shortened: as §1

[6] = compound: C1=CC=C2C(=C1)C3=NNC4=CC=CC(=C43)C2=O
Procedure, shortened: as §1

[7] = compound: C1CCN(C1)C(=O)NC2=CC=CC(=C2)NC3=NC=C(C(=N3)NCCC4=CN=CN4)Br
Procedure, shortened: as §1

[8] = compound: C1CN(CCC1(CC2=CC=C(C=C2)Cl)N)C3=NC=NC4=C3C=CN4
Procedure, shortened: as §1

IRAK-1-4 Inhibitor I = compound: C1COCCN1CCN2C3=CC=CC=C3N=C2NC(=O)C4=CC(=CC=C4)[N+](=O)[O-] [IRAK-1-4 Inhibitor I]
Procedure, shortened: as §1

ibrutinib = compound: C=CC(=O)N1CCC[C@@H](n2nc(-c3ccc(Oc4ccccc4)cc3)c3c(N)ncnc32)C1 [ibrutinib]
Procedure, shortened: as §1

[9] = compound: CC(=O)c1cnc2ccc(-c3cc(Cl)c(O)c(Cl)c3)nc2c1N[C@H]1CC[C@H](CN(C)C)CC1
Procedure, shortened: as §1

ralimetinib = compound: CC(C)(C)Cn1c(N)nc2ccc(-c3[nH]c(C(C)(C)C)nc3-c3ccc(F)cc3)nc21 [ralimetinib]
Procedure, shortened: as §1

[10] = compound: CC(C)(O)CC(=O)NCCn1ccc2ncnc(Nc3ccc(Oc4cccc(C(F)(F)F)c4)c(Cl)c3)c21
Procedure, shortened: as §1

[11] = compound: CC(C)C1=C2N=C(C=C(N2N=C1)NCC3=CC=CC=C3)NCCCCCCN
Procedure, shortened: as §1

[12] = compound: CC1=C(C(CC(=O)N1)C2=CC=C(C=C2)C(F)(F)F)C(=O)NC3=C(C=C4C(=C3)C=NN4)F
Procedure, shortened: as §1

[13] = compound: CC1=C(C2=C(C=C1)C(=O)C3=CC=CC=C3N2CCCN)C
Procedure, shortened: as §1

[14] = compound: CC1=C(C=C(C=C1)NC(=O)C2=CC(=CC=C2)C(C)(C)C#N)NC3=CC4=C(C=C3)N=CN(C4=O)C
Procedure, shortened: as §1

[15] = compound: CC1=C(C=C(C=C1)NC(=O)C2=CC(=CC=C2)N(C)C)NC(=O)C3=CC=C(C=C3)O
Procedure, shortened: as §1

[16] = compound: CC1=CC=C(C=C1)SC2=C3C=C(SC3=CN=C2)C(=O)N
Procedure, shortened: as §1

Chain of UniProt O94855 (O94855 whole entry, looked up): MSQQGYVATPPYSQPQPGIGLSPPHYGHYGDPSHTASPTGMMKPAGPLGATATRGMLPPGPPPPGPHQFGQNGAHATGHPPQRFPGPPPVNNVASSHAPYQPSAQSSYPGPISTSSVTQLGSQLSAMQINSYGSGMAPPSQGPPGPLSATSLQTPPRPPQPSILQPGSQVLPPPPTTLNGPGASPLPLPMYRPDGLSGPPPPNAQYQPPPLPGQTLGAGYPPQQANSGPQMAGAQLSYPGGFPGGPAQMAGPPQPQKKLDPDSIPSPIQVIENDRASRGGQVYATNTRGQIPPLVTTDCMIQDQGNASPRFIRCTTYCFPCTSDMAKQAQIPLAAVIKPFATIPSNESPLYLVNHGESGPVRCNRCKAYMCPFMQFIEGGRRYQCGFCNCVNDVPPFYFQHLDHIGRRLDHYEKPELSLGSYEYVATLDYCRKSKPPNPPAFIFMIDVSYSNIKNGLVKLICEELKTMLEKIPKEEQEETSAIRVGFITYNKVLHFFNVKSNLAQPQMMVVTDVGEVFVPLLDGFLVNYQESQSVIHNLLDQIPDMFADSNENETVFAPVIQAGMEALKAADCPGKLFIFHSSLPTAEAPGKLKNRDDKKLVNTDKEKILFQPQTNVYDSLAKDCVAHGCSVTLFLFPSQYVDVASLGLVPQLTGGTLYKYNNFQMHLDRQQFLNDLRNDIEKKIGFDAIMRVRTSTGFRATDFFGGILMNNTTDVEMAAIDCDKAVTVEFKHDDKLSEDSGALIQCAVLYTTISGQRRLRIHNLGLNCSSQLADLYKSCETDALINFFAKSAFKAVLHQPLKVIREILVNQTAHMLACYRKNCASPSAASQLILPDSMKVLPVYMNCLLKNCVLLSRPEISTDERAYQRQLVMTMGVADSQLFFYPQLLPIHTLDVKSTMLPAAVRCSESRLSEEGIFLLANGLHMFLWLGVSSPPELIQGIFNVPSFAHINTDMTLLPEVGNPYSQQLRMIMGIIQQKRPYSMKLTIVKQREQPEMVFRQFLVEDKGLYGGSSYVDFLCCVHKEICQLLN
Chain of UniProt Q9UKL0 (Q9UKL0 whole entry, looked up): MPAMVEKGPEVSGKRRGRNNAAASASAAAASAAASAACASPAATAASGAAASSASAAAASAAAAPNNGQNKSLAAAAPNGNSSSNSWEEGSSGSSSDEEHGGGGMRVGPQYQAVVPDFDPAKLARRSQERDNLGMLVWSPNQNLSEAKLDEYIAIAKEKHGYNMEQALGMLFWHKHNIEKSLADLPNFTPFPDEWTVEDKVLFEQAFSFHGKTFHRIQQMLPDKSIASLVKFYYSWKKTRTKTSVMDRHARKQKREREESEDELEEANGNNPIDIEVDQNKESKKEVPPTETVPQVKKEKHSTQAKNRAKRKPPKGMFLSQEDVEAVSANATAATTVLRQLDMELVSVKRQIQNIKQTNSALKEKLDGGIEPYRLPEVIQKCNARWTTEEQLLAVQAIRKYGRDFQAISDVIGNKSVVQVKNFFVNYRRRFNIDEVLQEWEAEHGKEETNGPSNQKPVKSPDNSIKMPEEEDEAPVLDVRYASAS
Chain of UniProt P23921 (P23921 whole entry, looked up): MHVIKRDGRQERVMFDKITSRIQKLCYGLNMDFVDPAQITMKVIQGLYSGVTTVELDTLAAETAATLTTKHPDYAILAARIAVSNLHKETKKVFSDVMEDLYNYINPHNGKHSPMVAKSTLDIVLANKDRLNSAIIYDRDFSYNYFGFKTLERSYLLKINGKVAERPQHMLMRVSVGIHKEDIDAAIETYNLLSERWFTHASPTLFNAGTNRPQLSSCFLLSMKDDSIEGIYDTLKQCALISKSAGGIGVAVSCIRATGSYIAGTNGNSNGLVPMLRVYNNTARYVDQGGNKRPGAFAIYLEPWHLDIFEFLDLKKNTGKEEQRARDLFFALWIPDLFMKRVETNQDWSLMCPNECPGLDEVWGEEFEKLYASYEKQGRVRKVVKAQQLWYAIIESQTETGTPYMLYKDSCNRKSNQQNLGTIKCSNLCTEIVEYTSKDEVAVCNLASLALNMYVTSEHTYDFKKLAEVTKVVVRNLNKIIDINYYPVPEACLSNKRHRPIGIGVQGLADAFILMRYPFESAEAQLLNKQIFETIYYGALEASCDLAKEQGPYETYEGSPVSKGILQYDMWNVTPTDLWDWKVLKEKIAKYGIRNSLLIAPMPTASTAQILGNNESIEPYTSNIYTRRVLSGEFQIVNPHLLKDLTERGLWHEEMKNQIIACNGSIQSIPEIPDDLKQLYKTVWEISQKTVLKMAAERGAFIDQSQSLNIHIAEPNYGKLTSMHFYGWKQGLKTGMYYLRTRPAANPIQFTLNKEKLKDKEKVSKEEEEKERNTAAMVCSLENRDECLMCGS
Chain of UniProt P60059 (P60059 whole entry, looked up): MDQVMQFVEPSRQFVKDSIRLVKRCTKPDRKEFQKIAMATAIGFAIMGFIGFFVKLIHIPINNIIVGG
Chain of UniProt Q04864 (Q04864 whole entry, looked up): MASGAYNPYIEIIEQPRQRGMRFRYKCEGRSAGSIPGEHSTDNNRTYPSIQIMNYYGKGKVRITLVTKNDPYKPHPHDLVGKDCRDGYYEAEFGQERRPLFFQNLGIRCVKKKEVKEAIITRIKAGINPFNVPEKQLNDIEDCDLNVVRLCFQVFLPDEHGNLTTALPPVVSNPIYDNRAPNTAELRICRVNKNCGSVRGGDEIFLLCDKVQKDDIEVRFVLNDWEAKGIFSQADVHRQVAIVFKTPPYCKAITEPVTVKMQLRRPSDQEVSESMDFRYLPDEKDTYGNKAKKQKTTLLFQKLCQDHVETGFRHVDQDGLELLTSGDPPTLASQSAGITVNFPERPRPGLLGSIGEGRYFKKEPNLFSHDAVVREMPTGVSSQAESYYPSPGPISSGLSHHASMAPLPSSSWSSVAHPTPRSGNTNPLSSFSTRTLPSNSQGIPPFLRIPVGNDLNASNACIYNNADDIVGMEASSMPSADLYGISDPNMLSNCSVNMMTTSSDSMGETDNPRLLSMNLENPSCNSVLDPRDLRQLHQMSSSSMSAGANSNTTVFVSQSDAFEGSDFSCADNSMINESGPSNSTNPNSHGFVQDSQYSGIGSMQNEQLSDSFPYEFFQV
Chain of UniProt P53611 (P53611 whole entry, looked up): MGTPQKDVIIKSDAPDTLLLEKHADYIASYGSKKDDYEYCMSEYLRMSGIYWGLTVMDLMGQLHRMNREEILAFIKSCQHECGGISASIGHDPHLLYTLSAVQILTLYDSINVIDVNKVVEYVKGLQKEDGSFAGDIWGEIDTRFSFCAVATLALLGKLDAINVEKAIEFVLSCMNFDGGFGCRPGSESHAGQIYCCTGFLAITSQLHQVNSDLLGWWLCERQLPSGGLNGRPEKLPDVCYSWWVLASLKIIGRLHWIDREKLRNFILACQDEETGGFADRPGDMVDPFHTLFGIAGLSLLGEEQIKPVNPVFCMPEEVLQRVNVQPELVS
Chain of UniProt Q5HYI8 (Q5HYI8 whole entry, looked up): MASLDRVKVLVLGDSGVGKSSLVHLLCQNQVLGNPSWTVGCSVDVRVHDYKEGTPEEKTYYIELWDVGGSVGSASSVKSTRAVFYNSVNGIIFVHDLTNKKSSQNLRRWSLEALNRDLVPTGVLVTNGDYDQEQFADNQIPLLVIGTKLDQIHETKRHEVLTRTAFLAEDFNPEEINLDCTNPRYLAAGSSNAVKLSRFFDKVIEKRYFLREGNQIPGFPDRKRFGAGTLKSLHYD
Chain of UniProt O43502 (O43502 whole entry, looked up): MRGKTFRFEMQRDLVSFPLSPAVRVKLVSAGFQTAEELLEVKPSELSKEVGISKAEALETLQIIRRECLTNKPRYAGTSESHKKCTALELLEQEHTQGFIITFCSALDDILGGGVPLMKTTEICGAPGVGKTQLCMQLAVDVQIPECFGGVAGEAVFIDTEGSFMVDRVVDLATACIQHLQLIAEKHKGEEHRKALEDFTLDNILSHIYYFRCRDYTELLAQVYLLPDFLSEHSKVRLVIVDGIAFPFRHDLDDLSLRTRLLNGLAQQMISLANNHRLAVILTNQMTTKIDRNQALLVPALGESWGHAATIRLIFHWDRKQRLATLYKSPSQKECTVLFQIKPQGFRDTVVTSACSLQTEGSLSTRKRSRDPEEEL
Chain of UniProt Q16576 (Q16576 whole entry, looked up): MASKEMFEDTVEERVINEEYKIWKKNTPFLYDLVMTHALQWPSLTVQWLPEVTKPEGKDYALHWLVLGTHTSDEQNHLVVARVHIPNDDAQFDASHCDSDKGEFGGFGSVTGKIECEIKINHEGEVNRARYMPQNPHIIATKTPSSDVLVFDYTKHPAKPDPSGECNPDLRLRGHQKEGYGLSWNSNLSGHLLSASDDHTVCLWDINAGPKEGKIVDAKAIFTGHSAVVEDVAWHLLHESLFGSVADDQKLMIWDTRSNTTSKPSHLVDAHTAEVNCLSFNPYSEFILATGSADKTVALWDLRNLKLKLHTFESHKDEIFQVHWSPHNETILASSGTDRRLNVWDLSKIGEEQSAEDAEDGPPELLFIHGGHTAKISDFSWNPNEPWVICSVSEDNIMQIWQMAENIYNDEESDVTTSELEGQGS
Chain of UniProt Q9NR31 (Q9NR31 whole entry, looked up): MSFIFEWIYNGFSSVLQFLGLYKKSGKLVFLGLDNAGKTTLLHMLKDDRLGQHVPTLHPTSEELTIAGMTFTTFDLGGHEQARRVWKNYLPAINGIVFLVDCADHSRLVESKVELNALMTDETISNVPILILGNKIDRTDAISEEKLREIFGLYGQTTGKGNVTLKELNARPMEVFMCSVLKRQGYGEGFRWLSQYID
Chain of UniProt Q9UL25 (Q9UL25 whole entry, looked up): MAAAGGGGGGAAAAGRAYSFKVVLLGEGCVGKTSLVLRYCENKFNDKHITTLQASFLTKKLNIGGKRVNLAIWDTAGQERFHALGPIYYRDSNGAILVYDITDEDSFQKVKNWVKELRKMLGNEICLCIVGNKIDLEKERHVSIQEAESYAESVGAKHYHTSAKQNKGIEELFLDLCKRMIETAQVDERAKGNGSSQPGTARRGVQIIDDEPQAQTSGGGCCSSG

Target | log2 fold change (erlotinib) | log2 fold change [1] | log2 fold change [2] | log2 fold change [3] | log2 fold change [4] | log2 fold change [5] | log2 fold change [6] | log2 fold change [7] | log2 fold change [8] | log2 fold change (IRAK-1-4 Inhibitor I) | log2 fold change (ibrutinib) | log2 fold change [9] | log2 fold change (ralimetinib) | log2 fold change [10] | log2 fold change [11] | log2 fold change [12] | log2 fold change [13] | log2 fold change [14] | log2 fold change [15] | log2 fold change [16]
RCOR1 (UniProt Q9UKL0) | -0.023 | 0.065 | -0.004 | -0.053 | -0.051 | 0.005 | -0.035 | -0.008 | 0.017 | 0.003 | 0.016 | -0.001 | 0.023 | -0.028 | 0.264 | 0 | 0.013 | -0.049 | 0.02 | 0.021
RPS29 (UniProt P62273) | 0.088 | 0.023 | 0.018 | -0.064 | -0.026 | 0.017 | 0.051 | 0.018 | -0.037 | 0.046 | 0.002 | 0.025 | -0.138 | 0.03 | -0.109 | 0.086 | -0.093 | -0.108 | -0.068 | 0.058
RPS4X (UniProt P62701) | -0.016 | 0.014 | -0.012 | -0.012 | -0.018 | -0.002 | -0.005 | 0.017 | 0.004 | 0.03 | 0 | -0.003 | 0.009 | -0.021 | 0.022 | -0.026 | -0.116 | -0.008 | -0.001 | 0.034
SEC61G (UniProt P60059) | 0.065 | -0.196 | -0.111 | 0.032 | 0.043 | 0.032 | -0.126 | -0.096 | 0.065 | 0.083 | 0.037 | 0 | -0.019 | -0.229 | -0.052 | -0.081 | -0.053 | 0.071 | 0.004 | 0.052
RAB21 (UniProt Q9UL25) | 0 | -0.008 | 0.015 | 0.02 | 0.02 | -0.028 | -0.034 | 0.026 | 0.012 | 0.045 | 0.026 | -0.004 | 0.057 | -0.02 | -0.002 | 0.019 | 0.021 | -0.023 | -0.002 | 0.015
RABL3 (UniProt Q5HYI8) | 0.706 (active) | -0.019 | -0.025 | 0.011 | 0.008 | 0.96 (active) | -0.041 | 0.015 | 0.017 | 0.48 | 0.017 | 0.014 | 0.153 | -0.05 | -0.047 | 0.021 | -0.043 | 0.003 | -0.141 | 0.014
SAR1A (UniProt Q9NR31) | -0.268 | -0.112 | 0.05 | -0.019 | -0.063 | -0.056 | 0.048 | -0.08 | 0.001 | -0.029 | -0.082 | -0.105 | 0.027 | -0.028 | 0.026 | 0.163 | -0.042 | 0.021 | -0.045 | 0.112
RABGGTB (UniProt P53611) | 0.01 | 0.026 | -0.015 | 0.021 | 0.04 | -0.023 | -0.093 | -0.029 | 0.003 | 0.03 | -0.017 | -0.042 | 0.018 | -0.052 | 0.015 | -0.002 | -0.006 | -0.013 | 0.048 | 0.013
RBBP7 isoform 2 (UniProt Q16576) | -0.036 | 0.046 | -0.036 | -0.03 | -0.013 | -0.002 | 0.055 | 0.041 | -0.026 | -0.006 | 0.016 | 0.043 | 0.062 | 0.042 | -0.028 | -0.029 | 0.011 | -0.002 | -0.001 | 0.034
SEC24D isoform 2 (UniProt O94855) | 0.016 | 0.04 | 0.012 | 0.008 | 0.032 | 0.022 | 0.001 | -0.013 | 0.004 | -0.002 | 0.005 | -0.024 | 0.01 | -0.018 | 0 | -0.009 | -0.011 | 0.019 | -0.035 | 0.023
RRM1 (UniProt P23921) | 0.018 | -0.019 | 0.007 | 0.025 | 0.029 | -0.01 | -0.043 | -0.046 | -0.022 | 0.021 | 0.025 | 0 | 0.005 | -0.01 | 0.022 | 0 | -0.033 | -0.009 | 0.024 | 0.016
SCD (UniProt O00767) | 0.075 | -0.093 | 0.027 | 0.056 | -0.012 | 0.009 | 0.011 | -0.24 | -0.021 | 0.07 | -0.06 | -0.053 | 0.059 | -0.009 | -0.052 | 0.032 | 0.047 | 0.02 | -0.085 | -0.128
REL isoform 2 (UniProt Q04864) | 0.022 | -0.005 | -0.048 | 0.016 | -0.017 | 0.037 | -0.019 | -0.011 | -0.02 | 0.019 | 0.032 | 0.015 | 0.06 | -0.003 | 0.005 | -0.018 | 0.038 | 0.022 | -0.023 | 0.049
RARS (UniProt P54136) | 0.037 | 0.029 | -0.023 | 0.023 | 0.043 | 0.029 | -0.025 | -0.005 | 0.005 | 0.008 | -0.001 | -0.003 | 0.062 | 0.048 | 0.033 | -0.019 | 0.015 | -0.003 | 0.06 | 0.033
RAD51C (UniProt O43502) | 0 | -0.053 | 0.023 | -0.074 | -0.003 | 0.001 | -0.004 | 0.017 | 0.02 | -0.051 | -0.015 | 0.055 | 0.044 | 0.009 | 0.067 | -0.015 | -0.039 | 0 | -0.037 | -0.051
RPS18 (UniProt P62269) | -0.021 | -0.088 | -0.007 | -0.006 | -0.004 | -0.012 | -0.007 | 0.005 | 0.004 | 0.047 | -0.016 | 0.01 | -0.006 | -0.02 | 0.008 | -0.037 | -0.1 | 0 | -0.006 | -0.012

Source: the supplement of paper PMC10849652
